Screening data from PubChem BioAssay.
In the library only some 3.5% were active in any assay of this set; here they are far more common.
GPR151 activ: activators of human GPR151, primary screen, cell-based, PathHunter beta-arrestin, luminescence | activation, % at 11.2 µM | PathHunter beta-arrestin GPR151 cells | actives 1% (n = 650,000) | G-protein coupled receptor 151 (Homo sapiens), Q8TDV0; in the data active = activation above about 4.9%;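 also: 0% = median of compound wells and 100% = cells with positive control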
Target sequence (Q8TDV0 whole entry, looked up): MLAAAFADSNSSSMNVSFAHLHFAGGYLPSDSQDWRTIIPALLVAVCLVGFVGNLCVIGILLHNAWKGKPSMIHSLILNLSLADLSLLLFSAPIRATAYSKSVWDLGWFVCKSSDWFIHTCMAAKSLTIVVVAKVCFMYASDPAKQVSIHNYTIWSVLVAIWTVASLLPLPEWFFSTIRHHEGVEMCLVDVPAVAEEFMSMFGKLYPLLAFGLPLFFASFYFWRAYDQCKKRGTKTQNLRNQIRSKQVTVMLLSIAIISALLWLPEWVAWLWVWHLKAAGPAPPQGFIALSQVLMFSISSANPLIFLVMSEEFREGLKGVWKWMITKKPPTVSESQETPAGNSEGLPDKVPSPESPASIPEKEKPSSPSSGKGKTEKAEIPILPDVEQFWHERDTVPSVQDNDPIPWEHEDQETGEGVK
MITF inh: MITF inhibitors, primary screen, biochemical, AlphaScreen, human; Microphthalmia-associated transcription factor (Homo sapiens), O75030; AlphaScreen MITF homodimerization, bead proximity signal; inhibition, % at 2.6 µM; actives 0.91% (n = 650,000); AID 1259374, 2018; in the data active = inhibition above about 50%;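 also: 0% = vehicle wells with protein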
FBW7 activator: FBW7 E3 ligase activators, primary screen, biochemical, AlphaScreen, human; F-box/WD repeat-containing protein 7 (Homo sapiens), Q969H0; AlphaScreen FBW7–phospho-cyclin E peptide binding, activator screen; normalized activity (activation), % at 26.1 µM; actives 0.13% (n = 650,000); AID 1259310, 2017; in the data active = normalized activity above about 1.9%;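 also: purified mutant Fbw7 with reduced substrate affinity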
TEAD-YAP inh: TEAD-YAP interaction inhibition, primary screen, TEAD-YAP interaction inhibitor project, luminescence, HEK-TIYL cells; AID 1259422, 2018; inhibition, % at 9.12 µM; actives 1.4% (n = 640,000); TEAD-Gal4/YAP UAS-luciferase luminescence; in the data active = inhibition above about 32%;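 also: 0% = median of test compound wells and 100% = reference inhibitor wells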
GPR151 conf act: GPR151 activators, triplicate retest, confirmation, cell-based, PathHunter beta-arrestin, luminescence; 6,700 tested, under 10 active; AID 1508609, 2020; shares compounds with GPR151 activ; GPR151 PathHunter beta-arrestin cells, 90 min; % of EA-reagent control over plate median; activation, % at 11.2 µM;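 active = mean percent activation across replicates above the confirmation screen cutoff of 4.91%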
GPR119 counter: GPR119 activators in beta-arrestin cells, counter-screen for GPR151 activator project, cell-based, PathHunter beta-arrestin, luminescence, triplicate | shares compounds with GPR151 activ | 90 min; 0 = compound-well median, 100 = enzyme-acceptor control | activation, % at 11.2 µM | actives 0.3% (n = 6,700) | AID 1508611, 2020;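 active = mean percent activation in the counterscreen above 29.09%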;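 also: counterscreen on off-target GPR119 to flag nonselective hits from the GPR151 activator screen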
An asterisk follows results filed as active.

`O=C1CCCN1CCn1cnc2c(NCCOc3ccccc3)nc(N3CCc4ccccc4C3)nc21` gave GPR151 activ 15*, MITF inh 0, FBW7 activator 0, TEAD-YAP inh 10, GPR151 conf act 2 and GPR119 counter -8.
`COc1cc(Nc2nc(NCCCN3CCCC3=O)c3ncn(C(C)C)c3n2)cc(OC)c1OC` gave GPR151 activ 13*, MITF inh -3, FBW7 activator 0, TEAD-YAP inh 7, GPR151 conf act 1 and GPR119 counter 0.
O=C(Nc1nc2c(s1)CCCC2)c1ccccc1I was read as GPR151 activ 2, MITF inh -2, FBW7 activator 0 and TEAD-YAP inh -75.
For Cc1cccc(Nc2ccc3c(cnn3-c3cccc(C(=O)Nc4ccc(N5CCOCC5)c(C)c4)c3)c2)c1 the results were GPR151 activ 2, MITF inh 35, FBW7 activator 0 and TEAD-YAP inh 3.
Screening O=C1CCCN1CCn1cnc2c(NCCO)nc(Nc3ccc(N4CCOCC4)cc3)nc21 returned GPR151 activ 5.6*, MITF inh 11, FBW7 activator 0, TEAD-YAP inh -4, GPR151 conf act 0 and GPR119 counter 0.
Cn1nnnc1SCC(=O)Nc1ccccc1C(F)(F)F was read as GPR151 activ 1, MITF inh -10, FBW7 activator 0 and TEAD-YAP inh 9.
Screening CCCn1c(-c2nc(OC)cc(OC)n2)n[nH]c1=S returned GPR151 activ 7.0*, MITF inh -11, FBW7 activator 0, TEAD-YAP inh 1, GPR151 conf act -1 and GPR119 counter -6.
For Oc1ccccc1CNc1cc2c(cc1Br)OCCO2 the results were GPR151 activ 19*, MITF inh 10, FBW7 activator 0, TEAD-YAP inh -2, GPR151 conf act 0 and GPR119 counter -2.
Screening Cc1sc(NC(=O)c2ccc(N3CCCCC3)c([N+](=O)[O-])c2)c(C#N)c1C returned GPR151 activ 13*, MITF inh 13, FBW7 activator 0, TEAD-YAP inh -2, GPR151 conf act 1 and GPR119 counter -12.
`CN(C)S(=O)(=O)N1CCC(Oc2ccc(C(=O)NC3CCCCC3)cc2)CC1` gave GPR151 activ -1, MITF inh -1, FBW7 activator 0 and TEAD-YAP inh -14.
Screening Cc1cccn2cc(-c3c[nH]c4ccccc34)nc12 returned GPR151 activ 1, MITF inh 1, FBW7 activator 0 and TEAD-YAP inh -46.
NC(=O)c1ccc2nc(N3CCN(c4ccccn4)CC3)sc2c1 was read as GPR151 activ 8.1*, MITF inh -6, FBW7 activator 0, TEAD-YAP inh -49, GPR151 conf act 0 and GPR119 counter -2.
`CC(NCCN(C)C)C(=O)NCc1ccco1` (centres undefined) gave GPR151 activ 1, MITF inh -1, FBW7 activator 0 and TEAD-YAP inh -2.
`O=C(CN(c1cccc([N+](=O)[O-])c1)S(=O)(=O)c1ccccc1)Nc1ccc(Cl)cc1` gave GPR151 activ 1, MITF inh -8, FBW7 activator 0 and TEAD-YAP inh 5.
For O=[N+]([O-])c1ccc(CN2CCSCC2)cc1 the results were GPR151 activ 1, MITF inh 48, FBW7 activator 0 and TEAD-YAP inh 5.
`O=C(C1c2ccccc2C(=O)N2CCc3ccccc3C12)N1CCN(C2CCCCC2)CC1` (centres undefined) gave GPR151 activ 12*, MITF inh -2, FBW7 activator 0, TEAD-YAP inh 4, GPR151 conf act 0 and GPR119 counter -3.
For O=[N+]([O-])c1ccccc1/C=N/NS(=O)(=O)c1ccc(Cl)cc1 the results were GPR151 activ 14*, MITF inh 21, FBW7 activator 0, TEAD-YAP inh -4, GPR151 conf act 0 and GPR119 counter 10.
Cc1ccc(-c2ncn(-c3ccc(Nc4cc(Nc5ccccc5C(N)=O)c(C5CC5)cn4)cc3)n2)cn1 was read as GPR151 activ -1, MITF inh -14, FBW7 activator 0 and TEAD-YAP inh 22.
Screening COc1ccc([N+](=O)[O-])cc1NC1CCCCC1C (centres undefined) returned GPR151 activ 5.7*, MITF inh 50, FBW7 activator 0, TEAD-YAP inh 5, GPR151 conf act 0 and GPR119 counter 1.
Screening O=C(CSc1nc2ccccc2[nH]1)Nc1cc(C(F)(F)F)ccc1Cl returned GPR151 activ -1, MITF inh -5, FBW7 activator 0 and TEAD-YAP inh -6.
Screening Cc1cccc(NC(=O)N2CCC(NC(=O)C3CCCCC3)CC2)c1 returned GPR151 activ 5.9*, MITF inh -9, FBW7 activator 0, TEAD-YAP inh -4, GPR151 conf act 1 and GPR119 counter 2.
C=CCNC(=O)c1ccccc1NC(=O)CN(c1cccc([N+](=O)[O-])c1)S(C)(=O)=O was read as GPR151 activ 13*, MITF inh 11, FBW7 activator 1, TEAD-YAP inh 4, GPR151 conf act 1 and GPR119 counter -6.
COC(=O)C1=C(C)N=C2SCC(=O)N2C1c1ccc(C(C)C)cc1 (centres undefined) was read as GPR151 activ 1, MITF inh -2, FBW7 activator 0 and TEAD-YAP inh -9.
`O=C(N/N=C/c1ccccc1[N+](=O)[O-])c1cccc2ccccc12` gave GPR151 activ 7.4*, MITF inh 0, FBW7 activator 0, TEAD-YAP inh 3, GPR151 conf act 0 and GPR119 counter 4.
Screening CCOc1ccccc1OCCN[C@H](C)Cc1ccc(OC)c(S(N)(=O)=O)c1 returned GPR151 activ 6.8*, MITF inh -16, FBW7 activator 0, TEAD-YAP inh -2, GPR151 conf act 0 and GPR119 counter 0.
O=S(=O)(c1ccc(Cl)cc1)N1CCN(C2CCN(Cc3ccccc3)CC2)CC1 was read as GPR151 activ -1, MITF inh 2, FBW7 activator 0 and TEAD-YAP inh -5.
`O=C(C1CCN(C2CCN(Cc3ccc4c(c3)OCCO4)CC2)CC1)N1CCCC1` gave GPR151 activ -1, MITF inh -14, FBW7 activator 0 and TEAD-YAP inh 4.
For Cc1ccc(CNC(=O)C(=O)NCC(c2ccco2)N2CCN(c3ccccc3)CC2)cc1 (centres undefined) the results were GPR151 activ 2, MITF inh 2, FBW7 activator 0 and TEAD-YAP inh -1.
`Cc1nc2nc(SCC(=O)NC3CCCCC3)nn2c(C)c1Cc1c(F)cccc1Cl` gave GPR151 activ 6.4*, MITF inh 8, FBW7 activator 0, TEAD-YAP inh 4, GPR151 conf act 0 and GPR119 counter 2.
